Experimental data taken from PubChem BioAssay.
Several values for one entry are separate records, joined by “and”; a condition that tells them apart may be missing. Equal values may be shown once. Activity calls are given as the source filed them.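 How the source made its calls, unless noted: active means normalized viability below 100% at a tested concentration; inactive means the rest.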

How the values were obtained:
[1] = sensitizers of A549 cells to miR-34 induction, primary screen, imaging, A549 dox-inducible miR-34, nuclei and caspase counts (AID 1347080;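 active means compounds whose cell count with miR-34 switched on is under 0.7 times the count with it off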); settings: A549 miR-34 inducible, Hoechst nuclei count, 48 h
[2] = survival rescue of mitochondrial mutant cells in low glucose, primary screen, MELAS cybrids, Rieske KO mouse fibroblasts, CellTiter-Glo (AID 1508586;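 active means mean z-score across replicates of 1.96 or higher in either the MELAS or the Rieske mutant cell line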;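 further: z relative to plate mean and SD of compound and empty wells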)
[3] = ovarian cancer cell viability with rucaparib, profiling panel, oncology-focused library, rucaparib conditional (AID 1508598); settings: patient-derived ovarian cancer cells, CellTiter-Glo viability, 144 h, stronger effect = lower value
[4] = LFS_MB_P medulloblastoma growth inhibition, cell-based, chromothripsis tumors, cisplatin or BGB combos (AID 1671449; in the data active means inhibition above about 80%;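 further: cells exposed for 96 hours; 0% = vehicle DMSO and 100% = killing by high DMSO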); settings: LFS_MB_P medulloblastoma cells
[5] = HDN33 neuroblastoma growth inhibition, cell-based, chromothripsis tumors, cisplatin or BGB combos (AID 1671450; in the data active means inhibition above about 80%;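 further: cells exposed to compound for four days; 0% = vehicle DMSO and 100% = cell killing by high DMSO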); settings: HDN33 neuroblastoma cells, stronger effect = higher value
[6] = ICB984 medulloblastoma cell growth inhibition, synergistic combos for chromothripsis tumors, cisplatin or BGB combos (AID 1671451; call rule not given here;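 further: cells exposed for 96 hours before readout; 0% = vehicle DMSO and 100% = killing by high DMSO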); settings: ICB984 medulloblastoma cells, drug combinations, stronger effect = higher value
[7] = LFS_MB_1R medulloblastoma cell growth inhibition, synergistic combos for chromothripsis tumors, cisplatin or BGB combos (AID 1671452; in the data active means inhibition above about 80%;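 further: cells exposed for 96 hours before readout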); settings: LFS_MB_1R medulloblastoma cells, stronger effect = higher value
[8] = HTB85 osteosarcoma cell growth inhibition, synergistic combos for chromothripsis tumors, BGB or cisplatin IC20 combos (AID 1671453; in the data active means inhibition above about 80%;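 further: cells exposed for 96 hours before readout; 0% = vehicle DMSO and 100% = high DMSO killing control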); settings: HTB85 osteosarcoma cells, drug combinations, stronger effect = higher value
[9] = CRL2098 osteosarcoma cell growth inhibition, synergistic combos for chromothripsis tumors, BGB or cisplatin IC20 combos (AID 1671454; in the data active means inhibition above about 80%;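 further: cells exposed for 96 h before readout; 0% = vehicle DMSO and 100% = killing by high DMSO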); settings: CRL2098 osteosarcoma cells, drug combinations, stronger effect = higher value
[10] = HD-MB03 medulloblastoma cell growth inhibition, synergistic combos for chromothripsis tumors, BGB or cisplatin IC20 combos (AID 1671455; in the data active means inhibition above about 83%;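 further: 0% = vehicle DMSO and 100% = high DMSO as cytotoxic control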); settings: HD-MB03 medulloblastoma cells, stronger effect = higher value
[11] = UWB1.289 ovarian carcinoma cell growth inhibition, synergistic combos for chromothripsis tumors, BGB or cisplatin combos (AID 1671456; in the data active means inhibition above about 80%;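 further: cells exposed to compound for four days; 0% = vehicle DMSO and 100% = killing by high DMSO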); settings: UWB1.289 ovarian carcinoma cells, stronger effect = higher value
[12] = LFS_MB_2R medulloblastoma cell growth inhibition, synergistic combos for chromothripsis tumors, cisplatin combos (AID 1671457; in the data active means inhibition above about 80%;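 further: cells exposed to compound for four days before readout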); settings: LFS_MB_2R medulloblastoma cells, stronger effect = higher value
[13] = MDA-MB-436 breast carcinoma cell growth inhibition, synergistic combos for chromothripsis tumors, BGB or cisplatin combos (AID 1671458; call rule not given here;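 further: cells exposed for 96 hours; 0% = vehicle DMSO and 100% = killing by high DMSO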); settings: MDA-MB-436 breast carcinoma growth inhibition, drug combinations, stronger effect = higher value
[14] = UWB1.289_BRCA1 ovarian cancer growth, cell-based, BGB or cisplatin combinations (AID 1671459; in the data active means inhibition above about 80%); settings: UWB1.289 BRCA1 ovarian carcinoma, drug combinations, stronger effect = higher value
[15] = growth inhibition of BT084 medulloblastoma cells, cell-based, ICGC_MB145, cisplatin and BGB IC40 combos (AID 1671461; in the data active means inhibition above about 80%;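 further: cells exposed to drugs for 96 hours; 0% = vehicle DMSO and 100% = high DMSO full killing control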); settings: drug combinations, at 0.5 µM, stronger effect = higher value
[16] = measured here: combination with BGB IC40, at 0.05 µM
[17] = measured here: combination with cisplatin, at 0.5 µM
[18] = measured here: combination with cisplatin, at 5 µM

## O=C(NCC1(c2nc(-c3ccccc3)cs2)CCOCC1)c1cccc(-c2noc(C(F)(F)F)n2)c1
[1]; stronger effect = lower value, cell number ratio, induced over uninduced
  fold change: 0.836 (inactive)
[1]; measured here: relative caspase fold change +Dox/-Dox
  fold change: 0.412
[1]; measured here: total cells with miR-34 induction, stronger effect = lower value
  cell count: 6620
[1]; measured here: total cells without miR-34 induction
  cell count: 7920
[2]; MELAS cybrid survival, CellTiter-Glo 48 h, stronger effect = higher value
  z-score: 0.0872 (inactive)
[2]; Rieske KO mouse fibroblast survival, CellTiter-Glo 72 h
  z-score: 0.109
[3]; at 0.000305 µM, OCI-C5x cells, with rucaparib 10 µM, 100% = cells with rucaparib alone
  viability: 124% (inactive)
[3]; at 0.000305 µM, OCI-C5x cells, without rucaparib
  viability: 111% (inactive)
[3]; at 0.000305 µM, OCI-P5x cells, with rucaparib 20 µM, 100% = cells with rucaparib alone
  viability: 98.3% (active)
[3]; at 0.000305 µM, OCI-P5x cells, without rucaparib
  viability: 94.3% (active)
[3]; at 0.00122 µM, OCI-C5x cells, with rucaparib 10 µM, 100% = cells with rucaparib alone
  viability: 128% (inactive)
[3]; at 0.00122 µM, OCI-C5x cells, without rucaparib
  viability: 113% (inactive)
[3]; at 0.00122 µM, OCI-P5x cells, with rucaparib 20 µM, 100% = cells with rucaparib alone
  viability: 104% (inactive)
[3]; at 0.00122 µM, OCI-P5x cells, without rucaparib
  viability: 101% (inactive)
[3]; at 0.00488 µM, OCI-C5x cells, with rucaparib 10 µM, 100% = cells with rucaparib alone
  viability: 127% (inactive)
[3]; at 0.00488 µM, OCI-C5x cells, without rucaparib
  viability: 117% (inactive)
[3]; at 0.00488 µM, OCI-P5x cells, with rucaparib 20 µM, 100% = cells with rucaparib alone
  viability: 95.9% (active)
[3]; at 0.00488 µM, OCI-P5x cells, without rucaparib
  viability: 97.2% (active)
[3]; at 0.0195 µM, OCI-C5x cells, with rucaparib 10 µM, 100% = cells with rucaparib alone
  viability: 120% (inactive)
[3]; at 0.0195 µM, OCI-C5x cells, without rucaparib
  viability: 104% (inactive)
[3]; at 0.0195 µM, OCI-P5x cells, with rucaparib 20 µM, 100% = cells with rucaparib alone
  viability: 95.5% (active)
[3]; at 0.0195 µM, OCI-P5x cells, without rucaparib
  viability: 89.1% (active)
[3]; at 0.0781 µM, OCI-C5x cells, with rucaparib 10 µM, 100% = cells with rucaparib alone
  viability: 109% (inactive)
[3]; at 0.0781 µM, OCI-C5x cells, without rucaparib
  viability: 106% (inactive)
[3]; at 0.0781 µM, OCI-P5x cells, with rucaparib 20 µM, 100% = cells with rucaparib alone
  viability: 94% (active)
[3]; at 0.0781 µM, OCI-P5x cells, without rucaparib
  viability: 94.9% (active)
[3]; at 0.313 µM, OCI-C5x cells, with rucaparib 10 µM, 100% = cells with rucaparib alone
  viability: 132% (inactive)
[3]; at 0.313 µM, OCI-C5x cells, without rucaparib
  viability: 102% (inactive)
[3]; at 0.313 µM, OCI-P5x cells, with rucaparib 20 µM, 100% = cells with rucaparib alone
  viability: 95.8% (active)
[3]; at 0.313 µM, OCI-P5x cells, without rucaparib
  viability: 90.7% (active)
[3]; at 1.25 µM, OCI-C5x cells, with rucaparib 10 µM, 100% = cells with rucaparib alone
  viability: 135% (inactive)
[3]; at 1.25 µM, OCI-C5x cells, without rucaparib
  viability: 117% (inactive)
[3]; at 1.25 µM, OCI-P5x cells, with rucaparib 20 µM, 100% = cells with rucaparib alone
  viability: 88.1% (active)
[3]; at 1.25 µM, OCI-P5x cells, without rucaparib
  viability: 89.8% (active)
[3]; at 5 µM, OCI-C5x cells, with rucaparib 10 µM, 100% = cells with rucaparib alone
  viability: 158% (inactive)
[3]; at 5 µM, OCI-C5x cells, without rucaparib
  viability: 127% (inactive)
[3]; at 5 µM, OCI-P5x cells, with rucaparib 20 µM, 100% = cells with rucaparib alone
  viability: 78.7% (active)
[3]; at 5 µM, OCI-P5x cells, without rucaparib
  viability: 84.2% (active)
[4]; at 0.5 µM, stronger effect = higher value
  inhibition: 16.1% (inactive) and -6.25% (inactive)
[4]; measured here: combination with BGB IC20, at 0.005 µM
  inhibition: 1.8% and 4.15%
[4]; measured here: combination with BGB IC40, at 0.005 µM
  inhibition: 2.63% and 14.3%
[4]; [16]
  inhibition: -10.8% and -1.22%
[4]; measured here: combination with cisplatin, at 0.5 µM, stronger effect = higher value
  inhibition: 3.22% and -32.3%
[4]; measured here: combination with cisplatin, at 5 µM, stronger effect = higher value
  inhibition: -16.9% and -3.34%
[5]; BGB combo, at 5 µM
  inhibition: -23% and 15.5%
[5]; at 0.5 µM
  inhibition: -32.5% (inactive) and 16.4% (inactive)
[5]; cisplatin combo, at 5 µM
  inhibition: -16.3% and 0.452%
[5]; measured here: with BGB IC20 combination, at 0.5 µM
  inhibition: -30.2% and 18.4%
[5]; measured here: with cisplatin IC20 combination, at 0.5 µM
  inhibition: -45.4% and 11.4%
[5]; single agent, at 5 µM
  inhibition: -5.15% and 25.1%
[6]; BGB IC20 combo, at 0.005 µM
  inhibition: -22.9% and 2.76%
[6]; BGB IC40 combo, at 0.005 µM
  inhibition: 9.28% and 13%
[6]; BGB IC40 combo, at 0.05 µM
  inhibition: -3.89% and 21%
[6]; at 0.5 µM
  inhibition: -16.1% (inactive) and 2.22% (inactive)
[6]; cisplatin combo, at 0.05 µM
  inhibition: -6.8% and 18.1%
[6]; cisplatin combo, at 0.5 µM
  inhibition: -20% and 9.29%
[6]; cisplatin combo, at 5 µM
  inhibition: -12.6% and -9.9%
[6]; measured here: 5 uM single agent, at 5 µM
  inhibition: -22.5% and 19.3%
[7]; at 0.5 µM
  inhibition: -33% (inactive) and -1.8% (inactive)
[7]; [16]
  inhibition: -32.4% and 10.2%
[7]; [17]
  inhibition: -76.1% and -10.4%
[7]; [18]
  inhibition: -10.4% and -0.263%
[8]; at 0.5 µM
  inhibition: -28.5% (inactive) and 1.8% (inactive)
[8]; measured here: with BGB IC20, at 0.5 µM
  inhibition: -38.8% and -0.919%
[8]; measured here: with BGB IC20, at 5 µM
  inhibition: -58.5% and 4.11%
[8]; measured here: with cisplatin IC20, at 0.5 µM
  inhibition: -26.7% and 6.6%
[8]; measured here: with cisplatin IC20, at 5 µM
  inhibition: -31.5% and 8.1%
[8]; single agent, at 5 µM
  inhibition: -23.9% and 9.32%
[9]; at 0.5 µM
  inhibition: -56.1% (inactive) and -1.16% (inactive)
[9]; measured here: combination with BGB at IC20, at 0.5 µM
  inhibition: -61.3% and -10.8%
[9]; measured here: combination with cisplatin at IC20, at 0.5 µM
  inhibition: -66.8% and 10.9%
[10]; at 0.5 µM
  inhibition: -15.6% (inactive) and 10.1% (inactive)
[10]; measured here: combo with BGB at IC20, at 0.5 µM
  inhibition: -9.59% and 1.06%
[10]; measured here: combo with cisplatin at IC20, at 0.5 µM
  inhibition: -27.9% and 14.3%
[11]; at 0.5 µM
  inhibition: -12.3% (inactive) and 13.4% (inactive)
[11]; measured here: inhibition with BGB combination, at 0.05 µM
  inhibition: -8.63% and 3.2%
[11]; measured here: inhibition with cisplatin combination, at 0.05 µM
  inhibition: 0.295% and 28.5%
[12]; at 0.5 µM
  inhibition: 0.9% (inactive) and 4.52% (inactive)
[12]; [17]
  inhibition: 0.458% and 8.71%
[12]; [18]
  inhibition: -55.5% and 22.9%
[13]; at 0.5 µM
  inhibition: -6.26% (inactive) and 2.54% (inactive)
[13]; measured here: BGB combination, at 0.5 µM
  inhibition: -4.1% and 0.779%
[13]; measured here: BGB combination, at 5 µM
  inhibition: -10.4% and -5.25%
[13]; measured here: cisplatin combination, at 0.5 µM
  inhibition: -10.7% and 8.48%
[13]; measured here: cisplatin combination, at 5 µM
  inhibition: -13.8% and 11%
[14]; BGB combination, concentration series, at 5 µM
  inhibition: -15.2% and 14.2%
[14]; at 0.5 µM
  inhibition: -10.2% (inactive) and 7.86% (inactive)
[14]; cisplatin combination, concentration series, at 5 µM
  inhibition: 8.95% and 1.52%
[15]
  inhibition: -4.68% (inactive) and 10.6% (inactive)
[15]; cisplatin combination
  inhibition: -2.52% and 12.6%
